# GDH-TPI counter-1: counter-screen for M. tuberculosis FBA inhibitors: GDH-TPI coupled enzymes | AID 588335 | inhibition, % at 4.8 µM | GDH-TPI coupled enzyme counterscreen, NADH absorbance | 360,000 compounds, 1.2% hits; in the data active = inhibition above about 30%;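 note: 0% = DMSO wells and 100% = wells lacking the enzyme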
# RecA splice inh: inhibitors of M. tuberculosis RecA intein splicing. P9WHJ3. inhibition, % (concentration not given with the values). cell-free RecA intein splicing, fluorescence. 290,000 compounds, 0.75% hits. AID 2221; in the data active = inhibition above about 30%;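 note: 0% = vehicle wells and 100% = reference inhibitor control wells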
# Target sequence (P9WHJ3 whole entry, looked up, canonical isoform): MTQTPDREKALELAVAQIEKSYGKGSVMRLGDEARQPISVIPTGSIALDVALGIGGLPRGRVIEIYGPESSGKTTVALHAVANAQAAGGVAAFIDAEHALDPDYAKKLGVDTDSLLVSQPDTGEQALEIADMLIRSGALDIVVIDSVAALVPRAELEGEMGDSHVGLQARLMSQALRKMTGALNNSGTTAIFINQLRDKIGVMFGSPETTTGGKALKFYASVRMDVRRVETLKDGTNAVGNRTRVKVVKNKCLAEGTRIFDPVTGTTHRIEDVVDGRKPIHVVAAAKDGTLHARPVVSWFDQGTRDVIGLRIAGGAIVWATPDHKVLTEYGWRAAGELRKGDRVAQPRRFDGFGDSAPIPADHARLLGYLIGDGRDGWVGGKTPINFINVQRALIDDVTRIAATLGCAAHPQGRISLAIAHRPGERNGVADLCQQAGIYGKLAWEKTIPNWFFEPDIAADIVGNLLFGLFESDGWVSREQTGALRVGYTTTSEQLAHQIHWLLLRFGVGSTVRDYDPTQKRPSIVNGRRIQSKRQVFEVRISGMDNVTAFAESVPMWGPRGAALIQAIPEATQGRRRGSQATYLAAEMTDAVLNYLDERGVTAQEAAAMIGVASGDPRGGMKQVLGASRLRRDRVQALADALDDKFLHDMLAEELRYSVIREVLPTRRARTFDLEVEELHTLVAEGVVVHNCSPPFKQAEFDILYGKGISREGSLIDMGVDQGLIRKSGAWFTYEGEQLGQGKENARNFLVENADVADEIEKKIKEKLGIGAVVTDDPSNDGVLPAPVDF
# BJeLR lethal: kills HRASV12-expressing BJeLR cells | 300,000 compounds, 0.17% hits | inhibition, % (concentration not given with the values) | BJeLR (HRASV12) viability, CellTiter-Glo ATP luminescence, 48 h; in the data active = inhibition above about 50%
# FBA Mtb inh: Mtb fructose-bisphosphate aldolase inhibition. P9WQA3. purified M. tuberculosis FBA, fluorescence read-out. inhibition, % at 1 µM. 360,000 compounds, 2.3% hits;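 note: 0% = vehicle and 100% = reference inhibitor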
# PrPC TRFRET: reduces human prion protein on the cell surface. P04156. cell surface PrPC, TR-FRET read-out. inhibition, % at 13.8 µM. 370,000 compounds, 0.43% hits. AID 720596; in the data active = inhibition above about 24%; note: 0% = median of the test wells and 100% = reference compound wells
# Mtb FBA confirm: confirmation of M. tuberculosis fructose-bisphosphate aldolase inhibitors. AID 651616. shares compounds with FBA Mtb inh. purified M. tuberculosis FBA, fluorescence read-out. 5,600 compounds, 78% hits. inhibition, % at 1 µM;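 note: 0% = vehicle wells and 100% = reference inhibitor wells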
# GDH-TPI counter-2: inhibits GDH-TPI coupling enzymes, flagging Mtb FBA hits | GDH-TPI coupled enzyme counterscreen, fluorescence | shares compounds with FBA Mtb inh | inhibition, % at 1 µM | 5,600 compounds, 81% hits; in the data active = inhibition above about 10%
# The depositor's hits bear a star; i = inactive; . = no result given; + = active, no number; ! = a repeat was not active. This is a sample that favours compounds with a hit; in the whole collection about 4.2% have one here. Cut-off read from the data, not from the text of the source, unless noted: active = inhibition above about 27%; inactive = the rest.
SMILES,GDH-TPI counter-1,RecA splice inh,BJeLR lethal,FBA Mtb inh,PrPC TRFRET,Mtb FBA confirm,GDH-TPI counter-2
Cc1cc(N2CCN(CC(C)(C)O)C[C@@H]2C)ccc1N1CCN(CC(C)(C)O)[C@H](C)C1,.,.,.,.,-1,.,.
Oc1ccc(CNc2cccnc2)c2cccnc12,.,.,.,.,3,.,.
COC(=O)[C@]12C[C@H](CC(=O)NCc3cccs3)C(=O)N(CCc3ccc(OC)c(OC)c3)C1=C[C@H](C1CCCC1)O[C@@H]2C,.,.,.,.,-3,.,.
NS(=O)(=O)c1cccc(NC(=O)c2cc(-c3cccs3)nc3ccccc23)c1,13,.,-4,26,-4,.,.
CCOc1ccc2oc(C(=O)OCC(=O)NCC3CCCO3)c(C)c2c1 (stereo unspecified),4,.,.,39*,-10,17,13*
C=CCNC(=O)CSc1nc2sc3c(c2c(=O)n1CCC)CCC3,3,1,-13,0,-3,.,.
O=C(OCc1cn(Cc2ccc(C(F)(F)F)cc2)nn1)N1CCOCC1,.,.,.,.,-6,.,.
COc1ccc(S(=O)(=O)Nc2c(C(=O)O)[nH]c3ccc(OC)cc23)cc1,3,-3,-1,27*,-10,+,+
CCOC(=O)c1c(C)c2c(=O)[nH]cnc2n1-c1ccccc1,9,-2,6,0,-2,.,.
CC(=O)CC[C@H]1CC[C@]2(CCCN(C(=O)c3ccco3)C2)O1,.,.,.,.,1,.,.
Cc1ccc(/C=C(/C#N)C(=O)NC(C)c2ccccc2)o1 (stereo unspecified),23,1,-1,-1,0,.,.
Cc1cccc(N2CCc3c2nc2ccccc2c3N)c1,9,-2,-5,70*!,-8,52*,37*
CNc1nccc(-c2ccc(F)cc2)c1C#N,6,-2,-3,32*,7,145*,96*
COc1ccc(-c2nc3ccc(C)cn3c2Cc2ccc(C)cc2)cc1OC,.,.,.,27,-3,.,.
S=C(Nc1cccc2ccccc12)N1CCN(c2ncccn2)CC1,1,3,-4,20,13,.,.
COc1ccc(-c2cc3nc(NCCCN(C)C)n(C)c(=O)c3s2)cc1OC,20,.,.,47*,-22,129*,86*
O=S(=O)(Nc1cccc(-c2cn3ccsc3n2)c1)c1ccc(F)cc1,-5,4,-2,1,4,.,.
Cc1ccc(-c2cc(C(F)F)nc(NCC3CCCO3)n2)cc1 (stereo unspecified),2,1,-25,6,3,.,.
COC(=O)c1ccc2c(c1)c(C#Cc1ccccc1)c(-c1ccccc1)n2C,-5,.,.,40*,-3,-5,0
COc1ccc2oc(C(=O)OCC(=O)Nc3cc(S(=O)(=O)N4CCOCC4)ccc3C)c(C)c2c1,9,-3,4,32*,5,-3,-5
COc1ccc2c(COC(=O)[C@@H]3CCCN3S(=O)(=O)c3ccc(Cl)cc3)cc(=O)oc2c1,7,.,.,51*,5,102*,76*
Cc1cc(OCC(=O)NC(Cc2c[nH]c3ccc(O)cc23)C(=O)O)c2c(C)c(C)c(=O)oc2c1 (stereo unspecified),3,2,-4,33*,-9,+,+
Oc1ccc(Nc2nc(-c3ccccc3)nc3ccccc23)cc1,13,-3,0,1,.,.,.
CCNC(=O)NC(=O)C(C)OC(=O)c1oc2ccc(OC)cc2c1C (stereo unspecified),22,2,.,44*,9,2,-5
COc1cccc(/C=N/c2oc(-c3ccccc3)cc2C#N)c1O,-2,4,1,54*,4,7,2
SMILES,GDH-TPI counter-1,RecA splice inh,BJeLR lethal,FBA Mtb inh,PrPC TRFRET,Mtb FBA confirm,GDH-TPI counter-2
CCN(CC)CCNc1cc(C)c(C#N)c2nc3ccccc3n12,13,-193,5,86*,-2,24,16*
COC(=O)C1=CN(C(C)c2ccccc2)C=C(C(=O)OC)C1c1cc(OC)c(OC)c(OC)c1 (stereo unspecified),13,-94,5,71*,1,52*,48*
Cn1c2ccccc2c2c(C(=O)N3CCC4(CC3)OCCO4)cn(C3CCCC3)c(=O)c21,8,-1,-1,28*,-8,58*,47*
CC(Oc1ccc2c3c(c(=O)oc2c1)CCCC3)C(=O)NCC1CCC(C(=O)O)CC1 (stereo unspecified),10,-2,3,73*,4,63*,57*
COc1ccc(/C=N/NC(=O)CCc2n[nH]c(=O)[nH]c2=O)cc1O,13,0,-13,1,-7,.,.
COc1ccc(C#Cc2ccc3c(c2)[C@H]2[C@H](CCN2S(=O)(=O)c2ccccc2F)[C@H](CO)N3C)cc1,.,.,.,.,1,.,.
CCCn1nc2cc(C(=O)NCCCCc3ccccc3)ccc2c1OCC,9,5,10,53*,1,132*,104*
C[C@H](NC(=O)c1cc2c([nH]c3ccccc32)c(-c2ccccc2)n1)C(=O)O,-1,0,4,36*,2,141*,108*
O=C1CSC(c2cn(-c3ccccc3)nc2-c2cc3ccccc3o2)N1Cc1ccccc1 (stereo unspecified),7,5,-7,14,8,.,.
COc1ccc2[nH]c3c(N4CCN(Cc5ccc6c(c5)OCO6)CC4)ncnc3c2c1,17,3,0,35*,-1,79*,53*
O=C(Cn1c2ccc(F)cc2c2nc3n(c(=O)c21)CCS3)NCC1CCCO1 (stereo unspecified),9,0,3,30*,-6,62*,55*
CCCCC(=O)Nc1ccc(C(=O)NCC2COc3ccccc3O2)cc1 (stereo unspecified),.,.,.,.,4,.,.
COc1ccc(C(=O)NCCNc2nc3c(C)cccc3cc2C#N)cc1OC,-15,-29,-4,29*,-2,+,+
N=c1c(C(=O)NCc2ccccc2)cc2c(=O)n3ccccc3nc2n1CCCN1CCOCC1,10,.,.,79*,-30,2,-4
NC(=O)c1ccc(NC(=O)CSc2nnc(-c3ccccc3)n2-c2ccccc2)cc1,.,.,.,.,2,.,.
Cc1ccc(C(=O)C2=C(O)C(=O)N(Cc3ccccc3)C2c2cccnc2)o1 (stereo unspecified),-3,2,7,-4,.,.,.
CC(=O)Oc1ccc2c(C)cc(=O)[nH]c2c1,8,9,4,58*,2,10,-3
CCSCC(C)(C)n1[nH]c2ccccc2c1=O,-5,.,.,0,2,.,.
COc1ccccc1-c1cn(-c2ccccc2)c(=S)[nH]1,-1,2,3,7,-4,.,.
O=C(COc1ccc(F)cc1)Nc1nnc(-c2ccncc2)s1,25,-2,-13,47*,-3,90*,66*
O=[N+]([O-])c1ccc2nc(CNc3nc(N4CCOCC4)nc4c3ncn4-c3ccsc3)[nH]c2c1,.,.,.,.,12,.,.
CN(Cc1ccccc1)C(=O)OCc1cn(Cc2cccc(C(F)(F)F)c2)nn1,.,.,.,.,5,.,.

# Screening data (PubChem BioAssay)
